HTT cytoprotect: Huntington cell model cytoprotection by ATP luminescence; PC12 HTT-Q103 induced, cytoprotection, ATP luminescence, 40 h; Potency, µM (highest dose often 56.4 µM), inactives show cytoprotection (ATP increase), hits mostly activators; actives 0.14% (n = 230,000); AID 1471; note: potency is the fitted concentration of half-maximal effect; % of control where 0% means no effect; nearly all actives have a fitted effect of over 45% in size
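Compounds were screened for protection of PC12 cells against cell death after tebufenozide induction (100 nM final) of mutant Huntingtin exon 1 (Q103) fused to GFP.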
JMJD2E inh: blocks human JMJD2E demethylase activity; B2RXH2; JMJD2E catalytic domain, FDH-coupled NADH fluorescence (FDH is formaldehyde dehydrogenase); Potency, µM (doses to about 57.1 µM), without a hit: at the highest dose activity change, negative = inhibition, most hits filed as inhibitors; actives 1.6% (n = 230,000); AID 2147; active = well fitted inhibition curve with a large enough effect, not every such curve was filed as active; inconclusive = small, poorly fitted or top-dose-only effect, or another doubt; inactive = no such curve, though single readings can be large or run the other way;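 note: potency is the fitted concentration of half-maximal effect; 0% = wells with enzyme and -100% = buffer wells without enzyme; nearly all actives have a fitted effect of over 50% in size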
ALDH1A1 block: blocks purified human ALDH1A1 activity; P00352; Purified ALDH1A1, NADH fluorescence, propionaldehyde substrate; Potency, µM (highest dose often 75.3 µM), inactives show at the top dose activity, negative = inhibition, actives largely listed as inhibitors; actives 7.3% (n = 220,000); AID 1030; active = well fitted inhibition curve with a large enough effect, not every such curve was filed as active; inconclusive = small, poorly fitted or top-dose-only effect, or another doubt; inactive = no such curve, though single readings can be large or run the other way;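 note: potency is the fitted concentration of half-maximal effect; plate controls were no enzyme wells and a reference inhibitor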
Target sequence (P00352 whole entry, looked up): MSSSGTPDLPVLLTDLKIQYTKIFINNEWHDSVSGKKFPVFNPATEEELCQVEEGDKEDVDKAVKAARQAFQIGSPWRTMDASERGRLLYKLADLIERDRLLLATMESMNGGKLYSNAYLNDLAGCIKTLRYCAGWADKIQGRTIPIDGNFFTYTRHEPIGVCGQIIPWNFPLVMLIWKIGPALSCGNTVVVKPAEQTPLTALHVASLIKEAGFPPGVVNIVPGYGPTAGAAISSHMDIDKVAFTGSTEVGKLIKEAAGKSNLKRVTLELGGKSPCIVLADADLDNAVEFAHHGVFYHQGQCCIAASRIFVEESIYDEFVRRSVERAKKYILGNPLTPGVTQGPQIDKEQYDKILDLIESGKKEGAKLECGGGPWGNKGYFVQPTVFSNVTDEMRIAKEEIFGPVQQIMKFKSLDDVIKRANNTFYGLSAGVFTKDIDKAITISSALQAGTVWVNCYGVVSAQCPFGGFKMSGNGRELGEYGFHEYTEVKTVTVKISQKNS
CBFb-RUNX1 inh: blocks binding between human CBF-beta and RUNX1 | Q01196+Q13951 | AlphaScreen CBFb-His/RUNX1-biotin binding, biochemical | Potency, µM (top dose mostly 59.8 µM), for the others: at the top dose activity, negative = inhibition, usual class: inhibitors | 230,000 tested, under 10 active; note: % of control where 0% means no effect
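CBFb-His/RUNX1-biotin, 30 nM each, preincubated 20 min RT; compound 15 min RT; Ni + streptavidin beads 50 ng each, 90 min RT; AlphaScreen read.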
HPGD block: blocks human HPGD enzyme activity; purified HPGD, NADH fluorescence kinetic, PGE2 substrate; Potency, µM, without a hit: at the top dose activity change, negative = inhibition, actives largely listed as inhibitors; P15428; AID 894; actives 4.3% (n = 150,000); active = well fitted inhibition curve with a large enough effect, not every such curve was filed as active; inconclusive = small, poorly fitted or top-dose-only effect, or another doubt; inactive = no such curve, though single readings can be large or run the other way; note: potency is the fitted concentration of half-maximal effect; % is set by controls: 0 for no effect and ±100 for the full control effect
Target sequence (P15428 whole entry, looked up): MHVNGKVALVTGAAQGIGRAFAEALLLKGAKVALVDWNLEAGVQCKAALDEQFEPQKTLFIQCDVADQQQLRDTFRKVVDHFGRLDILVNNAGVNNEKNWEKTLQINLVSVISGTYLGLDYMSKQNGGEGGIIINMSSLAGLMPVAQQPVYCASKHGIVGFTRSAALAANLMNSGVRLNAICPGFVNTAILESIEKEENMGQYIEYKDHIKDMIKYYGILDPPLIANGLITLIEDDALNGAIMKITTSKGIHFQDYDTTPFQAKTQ
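20 nM HPGD preincubated 15 min at room temperature with compound in 50 mM Tris-HCl pH 8, 0.01% Tween 20. Started with 1 mM NAD+ and 30 uM prostaglandin E2; NADH fluorescence (360/450 nm) read 5 times over 30-s intervals, last minus first.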
HttQ103 aggreg: inhibitors of mutant huntingtin aggregate formation in PC12 cells; PC12 HttQ103-GFP aggregates, Acumen cytometry, 40 h; Potency, µM (doses to about 46.1 µM), inactives show at the highest dose activity change, negative = inhibition, most hits filed as inhibitors; actives 1.1% (n = 220,000); note: potency is the fitted concentration of half-maximal effect; % is set by controls: 0 for no effect and ±100 for the full control effect; nearly all actives have a fitted effect of over 60% in size
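Quantitative HTS on tebufenozide-induced (100 nM) PC12 cells stably expressing polyQ103 Huntingtin exon 1–GFP. Reduction of bright GFP aggregates, detected by laser scanning cytometry after lysis, identified actives across the titration.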
The depositor's hits bear a star; ? = inconclusive; . = no result given; [ ] = dose if it differs, or a comment. Only some compounds are listed: those with a hit (about 9.8% of all), similar ones and a draw of the others. Unless noted, calls come from the whole dose curve; as a rule, active = well fitted curve in the direction sought with a large enough effect; inconclusive = small, poorly fitted or top-dose-only effect, or another doubt; inactive = no such curve, though single readings can be large; an effect the other way counts as inactive or inconclusive.

SMILES	HTT cytoprotect	JMJD2E inh	ALDH1A1 block	CBFb-RUNX1 inh	HPGD block	HttQ103 aggreg
Cn1cc(C(=O)c2ccc(Cl)cc2Cl)cc1C(=O)N/N=C(\N)COc1ccc(F)cc1	-61%	?	1%	-10%	-10%	18µM*
O=C1CC(c2ccc(F)cc2)Cc2nc(N3CCOCC3)ncc21 (stereo unspecified)	-35%	-15%	28µM*	11%	-21%	-5%
CC(=O)Nc1ccc(NC(=O)CNS(=O)(=O)c2ccc(C)cc2)cc1	-4%[0.074 µM]	-7%	-12%	6%	8%	-7%
N/C(=N\OC(=O)c1cccs1)c1ccc(Cl)cc1	8%[10 µM]	-1%	.	15%	.	25%[9.22 µM]
Cc1ccc(C(=O)NCCCNc2ccccc2[N+](=O)[O-])cc1	-36%	7%	2.2µM*	5%	.	23%
CN(C)c1ccc(NC(=O)CN2CCC(N3CCCCC3)CC2)cc1	-29%	32µM*	?	-1%	-6%	-3%
COc1ccc(NC(=O)c2cccnc2N2CCOCC2)cc1	-25%	6%	6%	7%	.	-5%[9.22 µM]
CC1CN(Cc2csc(-c3ccc(Cl)cc3)n2)CC(C)O1 (stereo unspecified)	-34%	?	16µM*	-16%	.	-29%
C[C@@H](C(=O)Nc1nc(-c2ccccn2)cs1)N1C(=O)C2CCCCC2C1=O (stereo partly specified)	3%	?	13µM*	?	25µM*	?
COc1cccc(NC(C)(C)c2nnnn2-c2c(C)cccc2C)c1	0%[10 µM]	7%	?	6%	.	14%[9.22 µM]
CCCCCC(=O)NNC1CC(=O)N(c2cccc(OCC)c2)C1=O (stereo unspecified)	-16%[10 µM]	14%	.	16%	.	-4%[9.22 µM]
Cc1nc(N)sc1C(=O)NN	-63%[10 µM]	21%	25µM*	2%	.	-39%[9.22 µM]
CC1CN(C2CCN(S(=O)(=O)c3ccc(F)cc3)CC2)CC(C)O1 (stereo unspecified)	6%	?	25µM*	2%	-2%	28%
CCOC(=O)C1(C)/C(=N/Nc2cccc(Cl)c2)C(=O)C(=O)N1c1ccccc1 (stereo unspecified)	-26%	-11%	?	-2%	32µM*	14%
COCCNC(=O)CN1CCC(NC(=O)c2ccco2)CC1	-21%[10 µM]	?	?	-4%	.	-19%[9.22 µM]
Cc1ccc(NC(=S)NCc2ccc3[nH]c4c(c3c2)CCCC4)cc1	.	8%	18µM*	12%[2.36 µM]	-36%	3%
COc1cc(O)c(C(C)=O)c(CC(=O)O)c1	-1%[10 µM]	25µM*	.	?	.	-20%[9.22 µM]
CN1c2ccccc2C(C)(C)[C@]12C=Cc1cc(O)ccc1O2	-5%	-11%	-9%	-25%	-14%	-1%
COc1cccc(/C=N/NC(=O)c2ccc([N+](=O)[O-])cc2Cl)c1O	-79%[10 µM]	14µM*	2%	?	-11%	7.1µM*
Cc1ccc(NCCC(=O)c2ccc(Cl)cc2)cc1C	-10%	5%	2.8µM*	2%	-10%	3%
COc1ccc(-c2cn(-c3ccc(OC)cc3)c3[n+]2-c2ccccc2CC3)cc1	-50%[10 µM]	?	?	-11%	-10%	?
COc1ccc(NCc2nnc(SCC(=O)Nc3cc(C)cc(C)c3)o2)cc1	-3%[10 µM]	0%	3.2µM*	7%	-29%	19%
CCOc1ccc(S(=O)(=O)N2CCN(C(=S)NCc3ccccc3)CC2)cc1	11%[10 µM]	-4%	-6%	5%	.	8%[9.22 µM]
O=C(CCN1CCOCC1)c1ccc2c(c1)OCCO2	13%[10 µM]	-8%	0.45µM*	-1%	-25%	?
CCOC(=O)C1CCN(C(=O)CSCCSCC(=O)N2CCC(C(=O)OCC)CC2)CC1	-3%[10 µM]	4%	11µM*	-6%	-10%	5%
SMILES	HTT cytoprotect	JMJD2E inh	ALDH1A1 block	CBFb-RUNX1 inh	HPGD block	HttQ103 aggreg
Brc1ccccc1C1=Nn2c(nnc2-c2ccccc2)SC1	-29%	7%	?	-8%	16µM*	-31%
COC(=O)c1cccc(C(=O)N2CCCC(C(=O)c3cc(F)ccc3F)C2)c1 (stereo unspecified)	7%[10 µM]	8%	?	6%	.	17%[9.22 µM]
COc1ccc(OC)c(NC(=O)c2cccc(C)c2[N+](=O)[O-])c1	7%[10 µM]	3%	?	3%	.	4%[9.22 µM]
Cc1[nH]nc2c1C(c1cn[nH]c1-c1ccc(F)cc1)C(C#N)=C(N)O2 (stereo unspecified)	23%	-17%	-1%	9%	-10%	-28%
Cc1nc(C(=O)NCc2ccccc2)sc1C1(C)CC(c2ccccc2)=NO1 (stereo unspecified)	3%[10 µM]	-4%	.	25%	.	10%[9.22 µM]
CCCc1c(O)nc(SC2CC(=O)N(c3cc(OC)ccc3OC)C2=O)[nH]c1=O (stereo unspecified)	2%[0.074 µM]	1%	-5%	-2%	-6%	0%
CCCn1c(=N)n(CCOc2ccc(OC)cc2)c2ccccc21	2%	2%	4%	9%	-1%	-2%
CC(C)c1ccccc1-n1cc[nH]c1=S	12%[10 µM]	-20%	10µM*	-5%	.	22%
Cc1cc2c(=O)oc(-c3ccc(F)cc3)nc2s1	-4%[10 µM]	-4%	16µM*	-2%	.	-13%[9.22 µM]
CN(C)[C@H]1C(=O)C(C(=O)NCN2CCCC2)=C(O)[C@]2(O)C(=O)C3=C(O)c4c(O)cccc4[C@@](C)(O)[C@H]3C[C@@H]12	-3%[40.3 µM]	11µM*	-2%[20.9 µM]	?	-20%	-2%[20.6 µM]
COc1ccc(S(=O)(=O)NCC2CCCN(C(=O)C=C(C)C)C2)cc1 (stereo unspecified)	34%[10 µM]	3%	4.5µM*	18%	.	7%[9.22 µM]
Cc1cc(C)c2nc3s/c(=C/c4ccc5c(c4)n(C)c(=O)n5C)c(=O)n3c2c1	-20%[10 µM]	-12%	18µM*	10%	16µM*	?
Cc1ccccc1Nc1cc(=O)oc2ccccc12	-17%	2%	14µM*	-2%	-20%	-30%
CC1(C2CC2)NC(=O)N(CC(=O)Nc2ccccc2-c2ccccc2)C1=O (stereo unspecified)	-44%	0%	18µM*	5%	.	4%
COc1cc(C(=O)Nc2cccc(-c3nnc(-c4ccco4)o3)c2)ccc1OC(C)=O	-81%	?	3%	-2%	.	-12%
CCC1(C)CC(CCN(Cc2ccco2)C(C)=O)(c2ccccc2)CCO1 (stereo unspecified)	.	1%	2%	-8%	.	.
CCN(CC)S(=O)(=O)c1ccc(NC(=O)Cc2cccs2)cc1	-72%	0%	9%	-3%	.	-13%
CCC(CC)C(=O)Nc1ccc([N+](=O)[O-])cn1	-26%	7%	-2%	5%	.	-14%

Screens as filed in PubChem BioAssay.
